Data reported in PubChem BioAssay AID1159580 (chemical genetic matrix, 2015).
About 2,000 (36%) of roughly 5,500 compounds were called active. Another 18% or so got no clear call; they are omitted. Cut-off read from the data, not from the text of the source: active = normalized growth mostly below about 0.91 (no sharp cut-off); inconclusive = no clear call, values can overlap the other calls; inactive = mostly above about 0.92. The list shows a part of the results.

Assay: chemical genetic growth profiling, strain panel (AID 1159580);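 note: tested at 20 µM; growth read once vehicle control cultures reached saturation at 30 °C; 1 = growth at the plate median or of vehicle wells; lower values mean less growth of the strain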
Settings: growth OD
[1] = S. cerevisiae deletion strains, locus YDL101C, strain DUN1, stronger effect = lower value
[2] = S. cerevisiae deletion strains, locus YHR030C, strain SLT2, stronger effect = lower value

Measured: normalized growth

Cc1c(Cl)cccc1N=C1SCC(=O)N1Cc1ccco1
active: [2] 0.758 | S. cerevisiae deletion strains, locus YLR113W, strain HOG1, stronger effect = lower value 0.809 | S. cerevisiae deletion strains, locus YPL256C, strain CLN2, stronger effect = lower value 0.791
inactive: S. cerevisiae deletion strains, locus YAR019C, strain CDC15, stronger effect = lower value 0.981 | S. cerevisiae deletion strains, locus YBL105C, strain PKC1, stronger effect = lower value 0.973 | S. cerevisiae deletion strains, locus YBR135W, strain CKS1, stronger effect = lower value 0.972 | S. cerevisiae deletion strains, locus YBR136W, strain MEC1, stronger effect = lower value 0.981 | S. cerevisiae deletion strains, locus YBR160W, strain CDC28, stronger effect = lower value 0.971 | S. cerevisiae deletion strains, locus YDL017W, strain CDC7, stronger effect = lower value 0.974 | S. cerevisiae deletion strains, locus YDL028C, strain MPS1, stronger effect = lower value 0.977 | [1] 0.979 | S. cerevisiae deletion strains, locus YDL108W, strain KIN28, stronger effect = lower value 0.972 | S. cerevisiae deletion strains, locus YDL132W, strain cdc53, stronger effect = lower value 0.978 | S. cerevisiae deletion strains, locus YDL214C, strain PRR2, stronger effect = lower value 0.905 | S. cerevisiae deletion strains, locus YDR052C, strain DBF4, stronger effect = lower value 0.986 | S. cerevisiae deletion strains, locus YDR054C, strain cdc34, stronger effect = lower value 0.96 | S. cerevisiae deletion strains, locus YDR226W, strain ADK1, stronger effect = lower value 0.98 | S. cerevisiae deletion strains, locus YDR477W, strain SNF1, stronger effect = lower value 0.918 | S. cerevisiae deletion strains, locus YER123W, strain YCK3, stronger effect = lower value 0.884 | S. cerevisiae deletion strains, locus YER133W, strain GLC7, stronger effect = lower value 0.915 | S. cerevisiae deletion strains, locus YFL009W, strain cdc4, stronger effect = lower value 0.969 | S. cerevisiae deletion strains, locus YFL029C, strain CAK1, stronger effect = lower value 0.971 | S. cerevisiae deletion strains, locus YFR003C, strain YPI1, stronger effect = lower value 0.969 | S. cerevisiae deletion strains, locus YFR019W, strain FAB1, stronger effect = lower value 0.918 | S. cerevisiae deletion strains, locus YFR028C, strain CDC14, stronger effect = lower value 0.964 | S. cerevisiae deletion strains, locus YGR040W, strain KSS1, stronger effect = lower value 0.912 | S. cerevisiae deletion strains, locus YGR052W, strain FMP48, stronger effect = lower value 1 | S. cerevisiae deletion strains, locus YGR092W, strain DBF2, stronger effect = lower value 0.943 | S. cerevisiae deletion strains, locus YHR079C, strain IRE1, stronger effect = lower value 0.888 | S. cerevisiae deletion strains, locus YHR082C, strain KSP1, stronger effect = lower value 0.942 | S. cerevisiae deletion strains, locus YHR205W, strain SCH9, stronger effect = lower value 0.896 | S. cerevisiae deletion strains, locus YIL147C, strain SLN1, stronger effect = lower value 0.975 | S. cerevisiae deletion strains, locus YJL095W, strain BCK1, stronger effect = lower value 0.823 | S. cerevisiae deletion strains, locus YJL128C, strain PBS2, stronger effect = lower value 0.951 | S. cerevisiae deletion strains, locus YJL157C, strain FAR1, stronger effect = lower value 0.936 | S. cerevisiae deletion strains, locus YJR016C, strain ILV3, stronger effect = lower value 0.969 | S. cerevisiae deletion strains, locus YJR066W, strain TOR1 (second series), stronger effect = lower value 0.903 | S. cerevisiae deletion strains, locus YJR066W, strain TOR1, stronger effect = lower value 0.893 | S. cerevisiae deletion strains, locus YKL048C, strain ELM1, stronger effect = lower value 0.975 | S. cerevisiae deletion strains, locus YKL067W, strain YNK1, stronger effect = lower value 0.903 | S. cerevisiae deletion strains, locus YKL101W, strain HSL1, stronger effect = lower value 0.923 | S. cerevisiae deletion strains, locus YKL193C, strain SDS22, stronger effect = lower value 0.966 | S. cerevisiae deletion strains, locus YKL203C, strain TOR2, stronger effect = lower value 0.954 | S. cerevisiae deletion strains, locus YLR133W, strain CKI1, stronger effect = lower value 0.918 | S. cerevisiae deletion strains, locus YLR403W, strain SFP1, stronger effect = lower value 0.918 | S. cerevisiae deletion strains, locus YML070W, strain DAK1, stronger effect = lower value 0.892 | S. cerevisiae deletion strains, locus YMR001C, strain CDC5, stronger effect = lower value 0.973 | S. cerevisiae deletion strains, locus YMR205C, strain PFK2 (second series), stronger effect = lower value 0.919 | S. cerevisiae deletion strains, locus YMR277W, strain FCP1, stronger effect = lower value 0.969 | S. cerevisiae deletion strains, locus YNL006W, strain LST8, stronger effect = lower value 0.974 | S. cerevisiae deletion strains, locus YNL020C, strain ARK1, stronger effect = lower value 0.914 | S. cerevisiae deletion strains, locus YNL161W, strain CBK1, stronger effect = lower value 0.978 | S. cerevisiae deletion strains, locus YNL183C, strain NPR1, stronger effect = lower value 0.849 | S. cerevisiae deletion strains, locus YNL207W, strain RIO2, stronger effect = lower value 0.974 | S. cerevisiae deletion strains, locus YNL222W, strain SSU72, stronger effect = lower value 0.969 | S. cerevisiae deletion strains, locus YNL307C, strain MCK1 (second series), stronger effect = lower value 0.892 | S. cerevisiae deletion strains, locus YOL078W, strain AVO1, stronger effect = lower value 0.978 | S. cerevisiae deletion strains, locus YOL136C, strain PFK27, stronger effect = lower value 0.889 | S. cerevisiae deletion strains, locus YOR061W, strain CKA2, stronger effect = lower value 0.925 | S. cerevisiae deletion strains, locus YOR119C, strain RIO1, stronger effect = lower value 0.998 | S. cerevisiae deletion strains, locus YOR231W, strain MKK1, stronger effect = lower value 0.885 | S. cerevisiae deletion strains, locus YOR329C, strain SCD5, stronger effect = lower value 0.976 | S. cerevisiae deletion strains, locus YPL031C, strain PHO85, stronger effect = lower value 0.897 | S. cerevisiae deletion strains, locus YPL153C, strain RAD53, stronger effect = lower value 0.916 | S. cerevisiae deletion strains, locus YPL204W, strain HRR25, stronger effect = lower value 0.89 | S. cerevisiae deletion strains, locus YPL209C, strain IPL1, stronger effect = lower value 0.976 | S. cerevisiae deletion strains, locus YPR025C, strain CCL1, stronger effect = lower value 0.975 | S. cerevisiae deletion strains, locus YPR106W, strain ISR1, stronger effect = lower value 0.963 | S. cerevisiae deletion strains, locus YPR111W, strain DBF20, stronger effect = lower value 0.954 | S. cerevisiae deletion strains, strain NNK1, stronger effect = lower value 0.951 | S. cerevisiae deletion strains, strain TSCII, stronger effect = lower value 0.976

COc1ccccc1N=C1SCC(=O)N1Cc1ccco1
inactive: S. cerevisiae deletion strains, locus YAL013W, strain DEP1, stronger effect = lower value 0.993 | S. cerevisiae deletion strains, locus YBR229C, strain ROT2, stronger effect = lower value 0.99 | [1] 0.983 | S. cerevisiae deletion strains, locus YDR150W, strain NUM1, stronger effect = lower value 0.9 | S. cerevisiae deletion strains, locus YEL061C, strain CIN8, stronger effect = lower value 0.989 | S. cerevisiae deletion strains, locus YGR078C, strain PAC10, stronger effect = lower value 0.981 | S. cerevisiae deletion strains, locus YGR229C, strain SMI1, stronger effect = lower value 1 | [2] 0.956 | S. cerevisiae deletion strains, locus YHR087W, strain rtc3, stronger effect = lower value 0.989 | S. cerevisiae deletion strains, locus YJR043C, strain POL32, stronger effect = lower value 0.977 | S. cerevisiae deletion strains, locus YJR075W, strain HOC1, stronger effect = lower value 0.978 | S. cerevisiae deletion strains, locus YKL190W, strain CNB1, stronger effect = lower value 0.997 | S. cerevisiae deletion strains, locus YLR039C, strain RIC1, stronger effect = lower value 0.989 | S. cerevisiae deletion strains, locus YLR058C, strain SHM2 (second series), stronger effect = lower value 0.99 | S. cerevisiae deletion strains, locus YLR085C, strain ARP6, stronger effect = lower value 0.968 | S. cerevisiae deletion strains, locus YLR262C, strain YPT6, stronger effect = lower value 0.998 | S. cerevisiae deletion strains, locus YML094W, strain GIM5, stronger effect = lower value 0.972 | S. cerevisiae deletion strains, locus YMR219W, strain ESC1, stronger effect = lower value 0.989 | S. cerevisiae deletion strains, locus YMR263W, strain SAP30, stronger effect = lower value 0.987 | S. cerevisiae deletion strains, locus YNL153C, strain GIM3, stronger effect = lower value 0.987 | S. cerevisiae deletion strains, locus YNL298W, strain CLA4 (second series), stronger effect = lower value 0.997 | S. cerevisiae deletion strains, locus YNL322C, strain KRE1, stronger effect = lower value 0.985 | S. cerevisiae deletion strains, locus YNR030W, strain Alg12, stronger effect = lower value 0.998 | S. cerevisiae deletion strains, locus YOL006C, strain TOP1, stronger effect = lower value 0.951 | S. cerevisiae deletion strains, locus YPL055C, strain LGE1, stronger effect = lower value 0.969 | S. cerevisiae deletion strains, locus YPL241C, strain CIN2, stronger effect = lower value 1.01 | S. cerevisiae deletion strains, locus YPR135W, strain CTF4, stronger effect = lower value 0.939 | S. cerevisiae strains, strain wild type, stronger effect = lower value 1
